Source: ChEMBL document CHEMBL1961873, “Compounds: GSK PKIS; Assays: Nanosyn kinase panel” (2012)
Values joined by “and” are separate entries in the source; they are usually repeats but may differ in a detail not shown here. Equal values may be shown once.

Tests used:
[1] = molecular target: Platelet-derived growth factor receptor beta (Homo sapiens) (UniProt P09619); details: at 1 µM;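 note: each value is a mean percent inhibition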
[2] = molecular target: Tyrosine-protein kinase FRK (Homo sapiens) (UniProt P42685); details: at 0.1 µM
[3] = molecular target: Tyrosine-protein kinase FRK (Homo sapiens) (UniProt P42685); details: at 1 µM
[4] = molecular target: Protein-tyrosine kinase 2-beta (Homo sapiens) (UniProt Q14289); details: at 0.1 µM
Chain of Protein-tyrosine kinase 2-beta (Homo sapiens) (Q14289 whole entry, looked up): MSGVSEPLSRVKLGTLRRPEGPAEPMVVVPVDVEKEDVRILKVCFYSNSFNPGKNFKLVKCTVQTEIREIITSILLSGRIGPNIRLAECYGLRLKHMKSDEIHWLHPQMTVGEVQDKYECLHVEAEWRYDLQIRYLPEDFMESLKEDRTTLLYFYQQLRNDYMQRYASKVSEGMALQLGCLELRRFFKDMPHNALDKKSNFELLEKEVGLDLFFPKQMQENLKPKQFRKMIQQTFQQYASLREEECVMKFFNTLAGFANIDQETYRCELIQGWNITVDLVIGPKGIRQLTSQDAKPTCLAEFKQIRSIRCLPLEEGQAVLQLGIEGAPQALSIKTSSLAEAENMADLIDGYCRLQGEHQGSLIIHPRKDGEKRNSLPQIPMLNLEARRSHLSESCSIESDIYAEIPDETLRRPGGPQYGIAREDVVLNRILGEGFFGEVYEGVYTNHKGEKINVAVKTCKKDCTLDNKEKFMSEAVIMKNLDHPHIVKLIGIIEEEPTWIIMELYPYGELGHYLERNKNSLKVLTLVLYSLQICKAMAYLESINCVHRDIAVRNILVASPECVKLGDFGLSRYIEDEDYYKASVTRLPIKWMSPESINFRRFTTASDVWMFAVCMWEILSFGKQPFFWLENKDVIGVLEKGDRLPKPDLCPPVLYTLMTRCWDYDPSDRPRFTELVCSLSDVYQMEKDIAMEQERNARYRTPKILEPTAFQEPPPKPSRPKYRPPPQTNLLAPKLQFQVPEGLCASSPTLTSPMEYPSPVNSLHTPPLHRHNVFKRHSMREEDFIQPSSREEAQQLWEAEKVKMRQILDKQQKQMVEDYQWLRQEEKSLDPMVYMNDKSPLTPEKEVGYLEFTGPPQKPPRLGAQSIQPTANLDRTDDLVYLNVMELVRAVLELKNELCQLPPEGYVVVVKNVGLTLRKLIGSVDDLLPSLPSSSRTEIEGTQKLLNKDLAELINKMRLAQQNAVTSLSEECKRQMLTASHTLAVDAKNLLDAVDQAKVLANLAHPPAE

[5] = molecular target: Protein-tyrosine kinase 2-beta (Homo sapiens) (UniProt Q14289); details: at 1 µM
[6] = molecular target: Proto-oncogene tyrosine-protein kinase receptor Ret (Homo sapiens) (UniProt P07949); details: at 0.1 µM
Chain of Proto-oncogene tyrosine-protein kinase receptor Ret (Homo sapiens) (P07949 whole entry): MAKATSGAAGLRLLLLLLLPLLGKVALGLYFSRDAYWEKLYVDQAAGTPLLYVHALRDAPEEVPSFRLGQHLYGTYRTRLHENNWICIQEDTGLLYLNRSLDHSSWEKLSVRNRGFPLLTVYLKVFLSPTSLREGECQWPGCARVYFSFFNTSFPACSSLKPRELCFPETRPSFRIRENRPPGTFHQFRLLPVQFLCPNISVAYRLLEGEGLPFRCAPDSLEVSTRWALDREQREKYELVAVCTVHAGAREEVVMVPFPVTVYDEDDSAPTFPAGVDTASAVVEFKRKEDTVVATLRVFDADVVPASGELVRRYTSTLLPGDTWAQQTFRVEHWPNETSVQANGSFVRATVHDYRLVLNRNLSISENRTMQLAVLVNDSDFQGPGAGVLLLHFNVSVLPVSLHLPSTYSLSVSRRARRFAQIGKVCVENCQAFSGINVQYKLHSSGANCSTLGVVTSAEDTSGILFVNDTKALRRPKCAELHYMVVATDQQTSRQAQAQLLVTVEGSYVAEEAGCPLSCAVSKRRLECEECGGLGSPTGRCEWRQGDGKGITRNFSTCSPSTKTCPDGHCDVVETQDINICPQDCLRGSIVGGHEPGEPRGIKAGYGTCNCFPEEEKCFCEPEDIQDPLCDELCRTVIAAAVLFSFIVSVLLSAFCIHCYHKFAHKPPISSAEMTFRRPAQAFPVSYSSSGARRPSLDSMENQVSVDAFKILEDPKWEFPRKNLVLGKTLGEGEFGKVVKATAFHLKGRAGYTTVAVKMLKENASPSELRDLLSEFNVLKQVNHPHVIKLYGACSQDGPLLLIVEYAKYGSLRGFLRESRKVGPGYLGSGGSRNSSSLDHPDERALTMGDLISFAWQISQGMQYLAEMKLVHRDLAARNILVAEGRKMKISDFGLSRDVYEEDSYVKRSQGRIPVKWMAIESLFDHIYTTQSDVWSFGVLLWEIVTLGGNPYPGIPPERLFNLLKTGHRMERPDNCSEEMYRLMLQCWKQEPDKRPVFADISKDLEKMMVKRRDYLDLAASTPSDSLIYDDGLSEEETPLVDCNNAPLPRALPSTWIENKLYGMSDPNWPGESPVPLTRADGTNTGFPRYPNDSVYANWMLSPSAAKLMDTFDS

[7] = molecular target: Proto-oncogene tyrosine-protein kinase receptor Ret (Homo sapiens) (UniProt P07949); details: at 1 µM
[8] = tested on: Proto-oncogene tyrosine-protein kinase receptor Ret (Homo sapiens), P07949 [V804L]; details: at 0.1 µM
Chain of Proto-oncogene tyrosine-protein kinase receptor Ret (Homo sapiens), P07949 [V804L] (P07949 whole entry V804L): as the sequence (P07949 whole entry) above, with V804L counted along it

[9] = tested on: Proto-oncogene tyrosine-protein kinase receptor Ret (Homo sapiens), P07949 [V804L]; details: at 1 µM
[10] = tested on: Proto-oncogene tyrosine-protein kinase receptor Ret (Homo sapiens), P07949 [Y791F]; details: at 0.1 µM
Chain of Proto-oncogene tyrosine-protein kinase receptor Ret (Homo sapiens), P07949 [Y791F] (P07949 whole entry Y791F): as the sequence (P07949 whole entry) above, with Y791F counted along it

[11] = tested on: Proto-oncogene tyrosine-protein kinase receptor Ret (Homo sapiens), P07949 [Y791F]; details: at 1 µM
[12] = molecular target: Macrophage-stimulating protein receptor (Homo sapiens) (UniProt Q04912); details: at 0.1 µM
Chain of Macrophage-stimulating protein receptor (Homo sapiens) (Q04912 25-304 limits assumed): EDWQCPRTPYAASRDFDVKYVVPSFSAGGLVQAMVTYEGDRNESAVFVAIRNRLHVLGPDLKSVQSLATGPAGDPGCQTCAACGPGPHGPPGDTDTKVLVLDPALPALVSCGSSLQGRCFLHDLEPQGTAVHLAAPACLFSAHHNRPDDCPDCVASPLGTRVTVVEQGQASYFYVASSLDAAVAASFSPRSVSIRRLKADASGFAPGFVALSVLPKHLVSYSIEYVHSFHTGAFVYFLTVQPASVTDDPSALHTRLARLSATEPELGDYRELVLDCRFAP
Chain of Macrophage-stimulating protein receptor (Homo sapiens) (Q04912 310-1400 limits assumed): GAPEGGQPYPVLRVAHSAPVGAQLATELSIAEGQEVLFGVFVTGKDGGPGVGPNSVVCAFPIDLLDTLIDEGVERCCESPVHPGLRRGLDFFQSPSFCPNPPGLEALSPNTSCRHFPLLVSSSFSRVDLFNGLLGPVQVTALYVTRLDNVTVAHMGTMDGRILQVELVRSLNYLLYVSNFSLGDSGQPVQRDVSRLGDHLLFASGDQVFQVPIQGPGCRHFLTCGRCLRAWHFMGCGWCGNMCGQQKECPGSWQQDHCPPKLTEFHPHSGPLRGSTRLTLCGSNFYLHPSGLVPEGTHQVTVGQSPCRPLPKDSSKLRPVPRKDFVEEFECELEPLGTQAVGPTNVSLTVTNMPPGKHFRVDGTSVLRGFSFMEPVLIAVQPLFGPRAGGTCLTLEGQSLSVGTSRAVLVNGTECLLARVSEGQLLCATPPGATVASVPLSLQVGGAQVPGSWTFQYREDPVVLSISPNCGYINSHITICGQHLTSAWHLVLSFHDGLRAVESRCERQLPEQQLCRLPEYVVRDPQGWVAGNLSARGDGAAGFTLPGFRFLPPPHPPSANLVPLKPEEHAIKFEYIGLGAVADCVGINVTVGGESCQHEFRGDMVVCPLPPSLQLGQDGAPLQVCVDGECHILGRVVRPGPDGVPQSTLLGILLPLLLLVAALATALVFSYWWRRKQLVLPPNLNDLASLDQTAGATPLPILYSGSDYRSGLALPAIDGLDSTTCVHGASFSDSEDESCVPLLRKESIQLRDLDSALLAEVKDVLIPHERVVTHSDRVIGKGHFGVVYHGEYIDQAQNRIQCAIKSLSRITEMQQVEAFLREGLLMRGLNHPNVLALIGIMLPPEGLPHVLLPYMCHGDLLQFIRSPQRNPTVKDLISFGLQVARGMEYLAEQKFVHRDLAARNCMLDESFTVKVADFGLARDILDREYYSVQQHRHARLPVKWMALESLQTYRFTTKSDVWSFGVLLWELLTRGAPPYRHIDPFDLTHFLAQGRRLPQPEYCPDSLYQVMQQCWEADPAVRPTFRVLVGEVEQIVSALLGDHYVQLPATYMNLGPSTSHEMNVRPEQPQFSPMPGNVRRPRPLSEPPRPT

[13] = molecular target: Macrophage-stimulating protein receptor (Homo sapiens) (UniProt Q04912); details: at 1 µM
[14] = molecular target: Proto-oncogene tyrosine-protein kinase ROS (Homo sapiens) (UniProt P08922); details: at 0.1 µM
[15] = molecular target: Proto-oncogene tyrosine-protein kinase ROS (Homo sapiens) (UniProt P08922); details: at 1 µM
[16] = molecular target: Proto-oncogene tyrosine-protein kinase Src (Homo sapiens) (UniProt P12931); details: at 0.1 µM
Chain of Proto-oncogene tyrosine-protein kinase Src (Homo sapiens) (P12931 2-536 limits assumed): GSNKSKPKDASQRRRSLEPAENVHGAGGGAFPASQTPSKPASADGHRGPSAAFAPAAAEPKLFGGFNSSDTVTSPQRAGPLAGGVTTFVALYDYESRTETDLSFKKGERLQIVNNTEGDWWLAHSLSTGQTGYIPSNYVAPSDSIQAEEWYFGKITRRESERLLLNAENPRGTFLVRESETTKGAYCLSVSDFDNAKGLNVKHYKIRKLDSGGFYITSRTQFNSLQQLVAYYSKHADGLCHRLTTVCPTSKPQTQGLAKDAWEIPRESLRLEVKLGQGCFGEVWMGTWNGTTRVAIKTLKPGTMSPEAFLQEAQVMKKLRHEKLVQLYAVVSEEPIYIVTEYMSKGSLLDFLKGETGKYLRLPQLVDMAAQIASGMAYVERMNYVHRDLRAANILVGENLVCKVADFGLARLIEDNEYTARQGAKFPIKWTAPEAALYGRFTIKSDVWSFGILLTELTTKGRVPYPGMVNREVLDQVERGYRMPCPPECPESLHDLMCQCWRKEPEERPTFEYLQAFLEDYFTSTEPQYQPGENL

[17] = molecular target: Proto-oncogene tyrosine-protein kinase Src (Homo sapiens) (UniProt P12931); details: at 1 µM
[18] = molecular target: Tyrosine-protein kinase Srms (Homo sapiens) (UniProt Q9H3Y6); details: at 0.1 µM
Chain of Tyrosine-protein kinase Srms (Homo sapiens) (Q9H3Y6 whole entry): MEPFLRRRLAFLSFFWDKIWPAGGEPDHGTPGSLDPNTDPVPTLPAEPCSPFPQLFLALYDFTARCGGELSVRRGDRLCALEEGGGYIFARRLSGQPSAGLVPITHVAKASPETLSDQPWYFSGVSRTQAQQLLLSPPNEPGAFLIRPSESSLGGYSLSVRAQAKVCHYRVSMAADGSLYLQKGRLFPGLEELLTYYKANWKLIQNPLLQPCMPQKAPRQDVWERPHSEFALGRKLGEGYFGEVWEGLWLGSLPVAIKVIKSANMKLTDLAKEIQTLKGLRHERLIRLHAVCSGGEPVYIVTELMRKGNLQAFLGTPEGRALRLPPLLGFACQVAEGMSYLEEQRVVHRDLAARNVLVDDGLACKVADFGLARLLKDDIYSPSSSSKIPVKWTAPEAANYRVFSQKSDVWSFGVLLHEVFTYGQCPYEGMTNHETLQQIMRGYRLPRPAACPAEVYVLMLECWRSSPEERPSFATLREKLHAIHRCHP

[19] = molecular target: Tyrosine-protein kinase Srms (Homo sapiens) (UniProt Q9H3Y6); details: at 1 µM
[20] = molecular target: Tyrosine-protein kinase SYK (Homo sapiens) (UniProt P43405); details: at 0.1 µM;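 note: reported percentages are mean inhibition values for SYK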

Structure (SMILES)	inhibition [1]	inhibition [2]	inhibition [3]	inhibition [4]	inhibition [5]	inhibition [6]	inhibition [7]	inhibition [8]	inhibition [9]	inhibition [10]	inhibition [11]	inhibition [12]	inhibition [13]	inhibition [14]	inhibition [15]	inhibition [16]	inhibition [17]	inhibition [18]	inhibition [19]	inhibition [20]
O=C(O[C@H]1CN[C@H](C#Cc2cc3ncnc(Nc4ccc5c(cnn5Cc5ccccc5)c4)c3s2)C1)N1CCOCC1	6.66%	0.07%	-1.26%	1.18%	-1.26%	2.44%	4.66%	2.83%	4.7%	2.45%	8.34%	0.29%	2.37%	1.38%	-0.29%	0.01%	-0.98%	-0.4%	2.01%	0.27%
NS(=O)(=O)c1ccc(N/N=C2\C(=O)Nc3ccc(C(=O)NCc4ccncc4)cc32)cc1	85.3%	1.15%	0.41%	3.79%	8.61%	11.1%	49.3%	31.4%	75.2%	10.6%	51.9%	1.31%	7.54%	3.91%	4.83%	2.77%	29.2%	0.62%	1.01%	-2.4%
CS(=O)(=O)Nc1ccc(-c2ccc3c(NC(=O)C4CC4)n[nH]c3c2)cc1	8.42%	1.21%	1.03%	9.87%	8.59%	3.92%	6.93%	4.24%	8.77%	6.88%	6.93%	1.04%	7.91%	11.3%	11.7%	-4.32%	8.03%	-0.44%	0.5%	-4.62%
COC(=O)Nc1nc2ccc(Oc3ccc(NC(=O)Nc4cc(C(F)(F)F)ccc4F)cc3)cc2s1	55.9%	0.62%	4.14%	1.98%	6.74%	86.7%	88.4%	67.3%	84.6%	78.9%	83.2%	1.92%	1.28%	1.61%	7.35%	0.46%	26.9%	0.28%	-0.86%	0.09%
CS(=O)(=O)Nc1ccc(-c2cc(-c3ccccc3)cc(C(N)=O)c2N)cc1	9.4%	-0.3%	1.63%	3.11%	8.02%	-0.09%	2.84%	2.01%	2.99%	4%	3.96%	-0.02%	-1.34%	4.8%	6.51%	2.73%	4.51%	-2.19%	-2.04%	-0.83%
Cc1nnc(-c2cccc(-c3ccc(C(=O)NCC4CC4)cc3)c2)o1	8.15%	1.96%	3.45%	12.3%	9.85%	4.13%	7.32%	4.63%	16.7%	5%	14.4%	3.19%	8.29%	5.45%	6.04%	12.5%	10.2%	-2.52%	2.96%	-3.49%
CCS(=O)(=O)c1ccc(OC)c(Nc2ncc(-c3cccc(C(C)=O)c3)o2)c1	84.3%	3.25%	14.2%	5.43%	8.24%	7.26%	33.6%	5.03%	28.8%	6.91%	39.2%	-2.76%	3.79%	3.34%	16.5%	16.3%	70.7%	0.94%	17.7%	-5.14%
CC1(C)CC(n2cnc(-c3ccc(F)cc3)c2-c2ccnc(N)n2)CC(C)(C)N1	5.35%	0.92%	1.66%	4.26%	3.23%	-0.92%	-0.44%	2.21%	2.81%	1.42%	1.67%	2.97%	5.62%	5.01%	7.73%	-1.43%	5.26%	0.52%	-1.76%	-1.03%
CCS(=O)(=O)c1ccc(OC)c(Nc2ncc(-c3cccc(F)c3)o2)c1	83.5%	10.5%	46.4%	11%	22.9%	13.5%	56.6%	7.78%	33.8%	15.9%	56.6%	10.3%	6.8%	8.05%	27.5%	49.4%	89.3%	3.47%	18.5%	0.45%
COc1cc(Nc2ncc(-c3ccccc3)o2)cc(OC)c1	62.9%	0.8%	4.62%	6.76%	9.54%	7.16%	8.97%	4.73%	11.9%	8.14%	13.2%	4.66%	-0.05%	3.98%	11.9%	14.9%	49.7%	2.58%	3.5%	-2.45%
CN1CCC(n2cnc(-c3ccc(F)cc3)c2-c2ccnc(NCCO)n2)CC1	20.7%	0.17%	1.02%	6.77%	18%	1.17%	1.73%	4.71%	10.8%	5.21%	15.2%	-0.99%	-1.06%	6.65%	2.72%	2.31%	7.94%	-0.64%	-0.42%	-2.08%
CC1=C(C(=O)Nc2ccc3[nH]ncc3c2)C(c2ccc(F)cc2)N=C(c2ccc(C(F)(F)F)nc2)N1 (stereo not drawn)	5.78%	-0.24%	1.73%	6.19%	8.2%	7.82%	38.6%	5.19%	26.6%	9.49%	43%	7.5%	5.38%	4.98%	14.9%	-1.49%	9.03%	1.74%	1.21%	3.11%
COc1ccccc1-c1cc(/C=C2\C(=O)Nc3ncc(Br)cc32)cc(Br)c1O	11.6%	0.6%	2.12%	15.6%	39.1%	2.23%	11.1%	9.25%	12%	12.6%	13.2%	2.48%	7.63%	7.94%	26.1%	4.87%	17.1%	2.16%	14.7%	-6.56%
CC(C)c1ccc(-c2cc(-c3c[nH]nc3-c3ccccn3)ccn2)cc1	11.4%	-0.8%	-0.88%	1.78%	3.36%	2.14%	5.62%	3.27%	2.58%	5.08%	4.31%	-5.99%	3.62%	2.06%	1.81%	1.53%	0.23%	0.28%	-0.57%	2.53%
COc1cccc(-n2ncc3c(N/N=C/c4ccc(C(=O)NCCN(C)C)cc4)ncnc32)c1	77.6%	3.91%	12.2%	5.72%	12.1%	22.4%	66.9%	12.7%	50.4%	37.3%	72.4%	28.8%	66.3%	11.2%	41.7%	65%	89.7%	2.52%	19.9%	-2.88%
NS(=O)(=O)c1cccc(N/C=C2\C(=O)Nc3ccccc32)c1	22.3%	3.47%	5.58%	14.1%	27.4%	7.9%	30.6%	11%	48.6%	10.1%	34.3%	-4.07%	7.57%	5.69%	9.87%	1.93%	12.9%	-0.1%	-1.56%	-6.93%
Cc1ccc(-c2cc3c(NC(=O)C4CC4)ncnc3o2)cc1	24.5%	2.14%	0.91%	9.96%	10.2%	8.44%	27.6%	6.9%	13.6%	8.23%	12.9%	-0.25%	11.4%	11.1%	16.3%	1.85%	24.4%	-1.85%	-5.36%	-5.27%
CN1CCC(C(=O)Nc2n[nH]c3nc(-c4ccc(O)cc4)c(Br)cc23)CC1	22.6% and 17.3%	1.77% and -0.83%	2.31% and 3.98%	10.8% and -4.15%	12.9% and 6.02%	7.08% and 5.43%	9.97% and 0.25%	4.68% and 1.68%		4.94% and 4.6%	20.8% and 5.43%	-1.02% and 7.11%	6.18% and 11.8%	5.2% and 4.89%	10.4% and 1.96%	6.76% and 6.26%	9.87% and 8.29%	-2.12% and 1.04%	-1.75% and -1%	-0.18% and 0.92%
O=C(Nc1n[nH]c2nnc(-c3cccnc3)cc12)C1CC1	4.59%	-0.62%	-0.08%	1.2%	1.77%	-1.02%	1.55%	0.89%	1.74%	1.5%	3.64%	-2.07%	-3.95%	-0.02%	1.38%	0.98%	2.5%	2.39%	0.54%	1.35%
Fc1ccc(Nc2nccc(-c3c(-c4ccc(C(F)(F)F)cc4)nn4ncccc34)n2)cc1F	3.62%	0.45%	0.39%	4.12%	9.36%	4%	6.84%	1.24%	-1.13%	5.34%	4.13%	-2.05%	4.5%	6.56%	8.15%	-0.44%	6.45%	0.3%	-1.61%	-5.43%
Cc1cc(O)cc(C)c1/C=C/c1cncc(C(N)=O)c1	42%	2.65%	14.2%	8.94%	8.75%	3.99%	8.88%	0.84%	4.4%	3.94%	8.63%	1.41%	4.46%	4.48%	6.31%	5.55%	54.2%	5.08%	31.6%	-0.5%
CNC(=O)c1ncccc1Nc1nc(Nc2cc3c(cc2OC)CCCN3C(=O)CN(C)C)nc2[nH]ccc12	27.1%	2.49%	2.98%	37.8%	95.7%	7.39%	9.1%	7.91%	20.4%	7.98%	27.1%	-2.25%	6.45%	83.4%	87.7%	0.68%	8.9%	0.09%	-0.71%	-1.3%
O=C(O[C@H]1CN[C@H](C#Cc2cc3ncnc(Nc4ccc5c(ccn5Cc5cc(F)ccc5F)c4)c3s2)C1)N1CCOCC1	7.68%	3.08%	2.35%	13.2%	5.45%	2.76%	4.91%	2.75%	4.26%	1.9%	19.6%	-0.04%	7.89%	5.19%	6.27%	0.52%	8.86%	-2.61%	-3.38%	-0.55%
Nc1ncnc2occ(-c3ccc(NC(=O)Nc4cc(C(F)(F)F)ccc4F)cc3)c12	86.7% and 81.4%	2.63% and 2.3%	19.1% and 11.8%	4.45% and -2.3%		85.3% and 84.5%	90.7% and 88.5%	68.3% and 62.2%	84.7% and 81.1%	79.2% and 72.6%	85.5% and 86.1%	6.58% and -2.93%	12.2% and 2.9%	4.91% and 3.1%	28.1% and 13.7%	10.1% and 1.77%	48.3% and 31.9%	0.41% and -0.6%	0.84% and 0.62%	-4.8% and -1.07%
CN(c1ccc(NC(=O)NCCN2CCOCC2)cc1)c1ccnc(Nc2ccc(CS(C)(=O)=O)cc2)n1	77.1%	1.69%	0.89%	11.2%	57.8%	16.5%	58.5%	13.2%	48.9%	29.1%	73.6%	4.51%	15.6%	9.47%	43.5%	4.5%	18.4%	-1.89%	1.22%	-3.19%
CS(=O)(=O)CCNCc1ccc(-c2ccc3ncnc(Nc4ccc(OCc5cccc(C(F)(F)F)c5)cc4)c3c2)o1	13.6%	2.67%	3.25%	1.85%	12.6%	3.22%	2.84%	3.51%	7.73%	5.55%	6.5%	-1.41%	3.05%	6.2%	8.72%	9.03%	15.8%	-3.48%	-3.22%	-1.19%
COc1cc(N2CCN(C(C)C)CC2)ccc1Nc1nc(Nc2cccc3ncccc23)c2cc[nH]c2n1	8.9%	0.82%	1.26%	15.2%	93.1%	4.55%	3.04%	7.14%	14%	8.29%	14.2%	-0.12%	1.56%	7.82%	45.3%	2%	0.42%	0.04%	0.63%	-1.08%
